Bioassay records from PubChem.
5HT1a ag: human 5-HT1a receptor agonists, primary screen, cell-based, CHO, Ga15 NFAT-bla reporter. 5-hydroxytryptamine receptor 1A (Homo sapiens), P08908. CHO 5-HT1a Ga15 NFAT-bla reporter, FRET ratio; 0% basal, 100% maximal reference agonist. activation, % at 10 µM. 0.56% of 65,000 active. AID 567, 2006;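 active = activation above the screen-wide mean activation plus 3 SD, cut at about 19% in these data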
mHtt clearance: clearance of mutant huntingtin inclusions, primary screen, imaging, HeLa Exon1htt(103Q)mCFP, confocal imaging; inhibition, % at 1.5 µM; aggregate imaging; zero = plate's median compound well; 0.42% of 47,000 active;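 active = inhibition of aggregate fluorescence above about 70%, also judged a hit by eye on the cell image, limit read from the data, passing the limit was not always enough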;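 also: cells exposed to compound for three days before fixation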
5-HT1A blocker: human 5-HT1a receptor antagonists, primary screen, cell-based, CHO, Ga15 NFAT-bla reporter; CHO 5-HT1a Ga15 NFAT-bla reporter, antagonist mode; inhibition, % at 10 µM; AID 612, 2007; 0.68% of 62,000 active;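 active = inhibition above the mean of all tested compounds plus 3 SD, cut at about 43% in these data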;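 also: receptor stimulated by 5-CT agonist at 100 nM near EC80; beta-lactamase reporter measured by ratiometric fluorescence of a cleavable substrate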
HTR1E antagonist: 5-HT1E receptor antagonists, primary screen, cell-based, HTS; 5-hydroxytryptamine receptor 1E (Homo sapiens), P28566; CHO 5-HT1E Ga15 NFAT-bla reporter, FRET, antagonist; inhibition, % at 6 µM; 0.99% of 65,000 active; AID 571, 2007;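 active = inhibition above a set limit, the mean inhibition across every tested compound plus 3 SD, cut at about 29% in these data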;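 also: signal is the 460 over 535 nm emission ratio of beta-lactamase substrate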
Target sequence (P28566 whole entry, looked up): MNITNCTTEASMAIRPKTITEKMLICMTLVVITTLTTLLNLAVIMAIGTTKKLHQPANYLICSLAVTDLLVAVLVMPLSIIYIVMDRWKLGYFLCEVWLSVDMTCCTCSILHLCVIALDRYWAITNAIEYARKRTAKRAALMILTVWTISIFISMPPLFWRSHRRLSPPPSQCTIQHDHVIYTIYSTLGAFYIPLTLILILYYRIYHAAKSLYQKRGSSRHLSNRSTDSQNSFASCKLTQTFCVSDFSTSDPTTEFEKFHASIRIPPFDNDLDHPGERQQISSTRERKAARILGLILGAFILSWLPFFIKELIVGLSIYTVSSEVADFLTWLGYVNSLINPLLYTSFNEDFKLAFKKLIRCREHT
HTR1E agonist: 5-HT1E receptor agonists, primary screen, cell-based, HTS; 5-hydroxytryptamine receptor 1E (Homo sapiens), P28566; CHO 5-HT1E Ga15 NFAT-bla reporter, FRET; 0% DMSO wells, 100% control agonist wells; 0.69% of 65,000 active; AID 574, 2007; activation, % at 6 µM;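 active = activation above a set limit, the screen-wide mean activation plus 3 SD, cut at about 8.5% in these data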
Hits are given with their value; i = inactive; nt = no result given. Compounds with a hit are over-represented: about 2.3% of the library has one in this group of screens.

SMILES | 5HT1a ag | mHtt clearance | 5-HT1A blocker | HTR1E antagonist | HTR1E agonist
COc1cc([C@@H]2c3cc4c(cc3[C@H](O)[C@H]3COC(=O)[C@H]23)OCO4)cc(OC)c1OC | i | nt | nt | 73 | i
OCCSc1ncnc2c1oc1ccccc12 | i | i | i | i | i
CCCn1c(C)cc(C(=O)COc2ncnc3sccc23)c1C | i | nt | i | i | i
Cc1ccc(C)n1-c1ccc(-c2nnc3n2CCCCC3)s1 | i | nt | i | i | i
C=CCn1c(NC(=O)c2ccccc2)c(C#N)c2nc3ccccc3nc21 | i | nt | i | i | i
CCOc1ccc(NC(=O)C2CSC(c3ccncc3)=N2)cc1 (stereo unspecified) | i | nt | i | i | i
Cc1oc(-c2ccc(Cl)cc2)nc1CN1CCCC(C(=O)NCc2cccnc2)C1 (stereo unspecified) | i | i | i | i | 11.6
Cc1ccc2c(c1)NC(=O)C(CC(=O)NCCCN1CCN(c3cc(C)ccc3C)CC1)O2 (stereo unspecified) | i | nt | 47 | i | i
Clc1cccc(CSc2nnc(-c3ccccn3)n2Cc2ccco2)c1 | i | nt | i | i | i
O=C(c1ccccc1F)N(Cc1ccc2c(c1)OCO2)Cc1cc2cc3c(cc2n2nnnc12)OCO3 | nt | i | nt | nt | nt
O=C(O)CCCC(=O)NCCCCc1ccccc1 | i | nt | i | i | i
CCOC(=O)c1ccc2c(c1)nc(SCc1cn3ccsc3n1)n2CC | i | i | i | i | i
O=c1c2ccccc2nc(SCc2nnc(-c3ccccc3Br)o2)n1-c1ccccc1 | i | nt | i | i | i
O=c1cc(-c2c(F)c(F)c(F)c(F)c2F)oc2c(F)c(F)c(F)c(F)c12 | i | nt | 99 | 102 | i
CCNC(=O)C1CC(=O)N(CC)C(=Nc2cc(Cl)c(O)c(Cl)c2)S1 (stereo unspecified) | i | nt | i | i | i
CC(C)C(=O)Nc1cc(C(F)(F)F)ccc1N1CCOCC1 | i | i | i | i | i
CCN1CCN(Cc2ccc(OC)c(OCc3ccccc3)c2)CC1 | i | nt | i | i | i
COc1ccc(N(CC(=O)NC2CCCC2)C(=O)Cn2nnc(-c3ccc(C)cc3)n2)cc1OC | i | nt | i | i | 54
CCOc1ccc(C(C)=O)cc1N1C(=O)C2C3C=CC(O3)C2C1=O (stereo unspecified) | i | nt | 60.5 | 39.3 | i
CC1=CC(C)(C)N(C(=O)c2ccc(F)cc2)c2cc3c(cc21)OCO3 | i | i | 43 | i | i
Cc1ccc(-c2nnc3n2N=C(c2ccc(Br)cc2)CS3)cc1 | i | i | i | i | i
COc1ccc2c(C)cc(N3CCN(c4ccc(F)cc4)CC3)nc2c1 | nt | i | nt | nt | nt
c1coc(CNC2CCCCCCC2)c1 | 42 | nt | i | i | i
O=C1c2[nH]nc(-c3ccccc3O)c2C(c2ccccc2F)N1Cc1ccco1 (stereo unspecified) | i | nt | 43 | i | i
CCOC(=O)c1c(NC(=O)Cn2nnc(-c3ccc(Cl)cc3)n2)sc(CC)c1C | nt | i | nt | nt | nt
SMILES | 5HT1a ag | mHtt clearance | 5-HT1A blocker | HTR1E antagonist | HTR1E agonist
CN(C)CCCN1c2ccccc2CCc2ccc(Cl)cc21 | i | nt | nt | i | 10
CCOC(=O)c1c(NC(=O)c2cc(C3CC3)on2)sc2c1CCCC2 | i | nt | i | i | i
CS(=O)c1nc(-c2ccc(Br)cc2)cc(-c2ccccc2)c1C#N (stereo unspecified) | i | nt | 80.7 | 42.8 | i
CN(C)/C=C1/Sc2ccccc2C1=O | i | nt | i | i | i
Cc1noc(C)c1S(=O)(=O)N(CCc1ccccc1)Cc1ccccc1 | i | nt | i | i | i
CCOC(=O)c1c(NC(=O)CSc2nnc(-c3ccccc3C)n2C)sc(C(C)=O)c1C | i | 75.8 | i | i | i
CCN1CCN(c2nc(-c3cccnc3)nc3ccccc23)CC1 | i | nt | i | i | 13
O=C(NCCCN1CCN(c2ccc(F)cc2)CC1)c1cccc(N2CCCC2=O)c1 | i | i | 71 | i | i
CCN(CC)CCOc1cccc(C(C)C)c1 | i | nt | i | i | 13
O=C1c2ccccc2C(Nc2ccc3c(c2)OCCO3)N1Cc1ccccc1 (stereo unspecified) | i | nt | i | i | i
